This note sets out measurements from PubChem BioAssay (Tox21).

“And” between values parts separate entries of the source, which are not always exact repeats. Equal values may be shown once. Results filed as inconclusive are left out. A call without a number means that no potency is given here. Some structures have more than one record in an assay (separate samples or runs), and their calls can disagree. The source made the active and inactive calls. The call rests on the fitted dose curve; in most records, active means well fitted cell-killing curve with a large enough effect in the repeat runs; inconclusive means weak or mixed curves, or effect the other way; inactive means flat fitted curve, though single readings scatter.
Potency means the concentration at half of the fitted maximal effect.

A short description of this test: qHTS assay to identify small molecule agonists of the androgen receptor (AR) signaling pathway in the presence of an antagonist - cell viability counter screen (AID 1259379). Further: nearly all actives have a fitted effect of over 25% in size. Conditions: MDA-kb2 viability, CellTiter-Fluor, 16 h; series mostly up to 92.4 µM. From the text: National Center for Advancing Translational Sciences [NCATS]
NIH Chemical Genomics Center [NCGC]
U.S. Environmental Protection Agency [EPA]
National Institutes of Environmental Health Sciences [NIEHS]
National Toxicology Program [NTP]
U.S. Food and Drug Administration [FDA]
Androgen receptor (AR) is an important member of nuclear receptor family. Its signaling plays a critical role in AR-dependent prostate cancer and other androgen related diseases. Considerable attention has been given in the past decades to develop methods to study and screen for the environmental chemicals that have the potential to interfere with metabolic homeostasis, reproduction, developmental and behavioral functions. Therefore AR binding assay for screening against androgen agonists and antagonists can be used to identify potential endocrine disruptors.
MDA-kb2 cells (from ATCC, deposited by Wilson et al.) are human breast carcinoma cells that were stably transfected with a luciferase reporter gene under control of the MMTV promoter that contains response elements for both androgen receptor (AR) and glucocorticoid receptor (GR). This particular screening for measuring luciferase reporter gene activity using MDA-kb2 cells against Tox21 10K library compounds is a confirmation study on agonist mode screening in the presence of AR-antagonist compound (Nilutamide) at 3.0uM final concentration. The cytotoxicity of the compounds was tested in parallel by measuring the cell viability using CellTiter-Fluor assay system (Promega, Madison, WI) in the same wells.
Tox21 Assay Protocol Summary:
MDA-kb2 cells (cells cultured without CO2) were dispensed at 3,000 cells/well in 4uL of culture medium into white wall/solid-bottom 1536-well plates (Corning Life Sciences, Corning, NY) using a Multidrop Combi (Thermo Fisher Scientific Inc., Waltham, MA) dispenser. The assay plates were incubated at 37C and 0% CO2 for 5hr. One uL of 3.0uM (final concentration) Nilutamide or assay buffer was added using two separate tips of Flying Reagent Dispenser (FRD, Aurora Discovery, San Diego, CA). Then 23nL of compounds dissolved in DMSO at 15 concentrations and positive controls were transferred to the assay plates using a Pintool station (Wako, San Diego, CA). The assay plates were incubated at 37C and 0% CO2 for 16 hr. After 15hr incubation at 37C, 1uL/well CellTiter-Fluor reagent (Promega Corporation) was added to each well of the assay plates using FRD. After 1hr incubation at 37C and 0% CO2, the fluorescence signal was measured using a ViewLux plate reader (PerkinElmer, Shelton, CT).
Regarding `C=CCOC(C)=O`, the Potency entry is “inactive”.

Take `O=Cc1ccc2c(c1)OCO2`: the Potency entry is “inactive”.

Turning to `COP(=S)(Oc1cc(Cl)c(Br)cc1Cl)c1ccccc1` (stereo not given), the Potency entry was “inactive”.

For `CCCCC(CC)COP(=O)(Oc1ccccc1)Oc1ccccc1` (stereo not given), the Potency result was “inactive”.

Consider `Clc1cc(Cl)c(Cl)c(Cl)c1`, for which the Potency entry was “inactive”.

As for `CC(C)O.CC(C)O.OCCN(CCO)CCO.OCCN(CCO)CCO.[Ti]`, the Potency result was “inactive”.

Take `COC(=O)c1cncn1C(C)c1ccccc1` (stereo not given): the Potency result is “inactive”.

As for `C=CC[C@]1(O)CC[C@H]2[C@@H]3CCC4=CC(=O)CCC4=C3C=C[C@@]21C`, the Potency entry is “inactive”.

On to `C=CC(=O)OC(C)(C)C`, for which the Potency result was “inactive”.

In the case of `NCCCNCCCN`, the Potency result is “inactive”.

As for `Cl/C=C\Cl`, the Potency entry was “inactive”.

As to `COCCOCCO`, the Potency result is “inactive”.

On to `OCCCBr`, for which the Potency result was “inactive”.

`CCOC(=O)C(Cl)C(C)=O` (stereo not given): the Potency entry is “inactive”.

For `Nc1nc(=S)[nH][nH]1`, the Potency entry is “inactive”.

For the molecule `CCOP(O)OCC`, the Potency entry is “inactive”.

`O=C(O)c1ccccc1C(=O)Nc1cccc2ccccc12`: the Potency result is “inactive”.

For the molecule `CCCCC(O)(Cn1cncn1)c1ccc(Cl)cc1Cl` (stereo not given), the Potency entry was “inactive”.

For the molecule `CC(=O)NC1CCSC1=O` (stereo not given), the Potency entry was “inactive”.

On to `CN1C[C@H](CNC(=O)OCc2ccccc2)C[C@@H]2c3cccc4c3c(cn4C)C[C@H]21`, for which the Potency result is “inactive”.

As for `C/C=C/C=O`, the Potency entry is “inactive”.

In the case of `CCCC(=O)Cl`, the Potency entry is “inactive”.

For the molecule `O=[N+]([O-])c1ccccc1CCl`, the Potency entry was “inactive”.

As for `C[C@H]1CNCCc2ccc(Cl)cc21`, the Potency entry is “inactive”.

Consider `CCn1cc[n+](C)c1`, for which the Potency result is “inactive and 27.6 µM (active)”.

In the case of `CCOC(=O)COc1cc(-c2nn(C)c(OC(F)F)c2Cl)c(F)cc1Cl`, the Potency result was “inactive”.

Consider `O=[Se]=O`, for which the Potency is 9.62 µM (active).

For `CC(=O)[C@H]1CC[C@H]2[C@@H]3CC[C@H]4C[C@](C)(O)CC[C@]4(C)[C@H]3CC[C@]12C`, the Potency entry is “inactive”.

Regarding `C[C@]12CC[C@H]3[C@@H](CCC4=CC(=O)CC[C@@H]43)[C@@H]1CC[C@@H]2OC(=O)CCC1CCCCC1`, the Potency entry was “inactive”.

In the case of `CC(C)(C)c1cc([N+](=O)[O-])cc([N+](=O)[O-])c1O`, the Potency is 15.3 µM (active).

In the case of `CCC(Br)(CC)C(=O)NC(N)=O`, the Potency result is “inactive”.

For the molecule `COC(=O)C(C)N(C(=O)Cc1ccccc1)c1c(C)cccc1C` (stereo not given), the Potency result was “inactive”.

Consider `Cn1sc(Cl)cc1=O`, for which the Potency result was “inactive”.

As to `CCCCN(N=O)C(=N)N[N+](=O)[O-]`, the Potency result is “inactive”.

As to `CC(C)(CCl)C(=O)Cl`, the Potency entry is “inactive”.

With `O=NN1CCCCCC1`, the Potency entry was “inactive”.

For the molecule `CCC(Cl)CCl` (stereo not given), the Potency entry was “inactive”.

As to `CCCCc1c(C)nc(NCC)nc1OS(=O)(=O)N(C)C`, the Potency entry was “inactive”.

For `[CH3][Sn]([CH3])([Cl])[Cl]`, the Potency entry was “inactive”.

On to `C#CCOC(C(=O)OCCN(C)C)(c1ccccc1)c1ccccc1`, for which the Potency entry is “inactive”.
